PubChem BioAssay (Tox21)
Records with an inconclusive call do not appear. Active and inactive are the calls of the source. Unless noted, the call rests on the fitted dose curve.

Tests used:
[1] = Nuclear factor erythroid 2-related factor 2/antioxidant responsive element (Nrf2/ARE) small molecule agonists: qHTS cell viability counter screen in human keratinocytes (AID 1919968; active means well fitted curve in the direction sought with a large enough effect in the repeat runs; an effect the other way counts as inactive or inconclusive; further: nearly all actives have a fitted effect of over 55% in size)
How it was run: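 KeratinoSens HaCaT cells, 1,500/well, preincubated 5 h, then exposed to compounds in DMSO for 23 h at 37 C/5% CO2. Viability read as CellTiter-Fluor fluorescence after 1 h, in the same wells as the ARE-luciferase read.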

[2] = Nuclear factor erythroid 2-related factor 2/antioxidant responsive element (Nrf2/ARE) small molecule agonists: luciferase reporter gene qHTS assay in human keratinocytes (AID 1919969); further: nearly all actives have a fitted effect of over 35% in size
[3] = biological target: Gonadotropin-releasing hormone receptor (Homo sapiens) (UniProt P30968); test: Human gonadotropin-releasing hormone receptor (GnRHR) small molecule agonists, calcium flux assay in GnRHR-HEK293 cells (AID 1920063); further: nearly all actives have a fitted effect of over 35% in size
How it was run: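 HEK293 cells stably expressing human GnRHR were dye-loaded for 1 h at 37 C. Compound was added in agonist mode and fluorescence (Ex/Em 480/540) recorded kinetically for 3 min. Fifteen concentrations, triplicates.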

[4] = biological target: KiSS-1 receptor (Homo sapiens) (UniProt Q969F8); test: Human kisspeptin (KISS1R) small molecule agonists, calcium flux assay in KISS1R-HEK293 cells (AID 1920064; active means well fitted curve in the direction sought with a large enough effect in the repeat runs; an effect the other way counts as inactive or inconclusive)
How it was run: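 HEK293 cells stably expressing human KISS1R were loaded with calcium dye for 1 h at 37 C, then given compound; fluorescence (Ex/Em 480/540) was read kinetically for 3 min. Fifteen concentrations, triplicate.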

[5] = G protein-coupled receptor (GPCR) small molecule agonists, calcium flux assay: HEK293 wild type cell line counter screen (AID 1920065)
How it was run: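 Wild-type HEK293 cells plated 18 h, loaded with calcium dye 1 h at 37 C, then compounds added in agonist mode (ATP as positive control). Kinetic fluorescence Ex/Em 480/540 recorded 3 min at 1 sec intervals; 15 concentrations, triplicate.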

[6] = p53 small molecule agonists, cell-based qHTS assay with human liver microsomes (AID 1963577);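 further: p53 response element beta-lactamase reporter cells with liver microsomes plus NADPH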
How it was run: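 16 h, 37 C exposure of p53RE-bla cells to compounds with human liver microsomes and NADPH (0.5 mg/mL final each); detection via LiveBLAzer mixture, 2 h dark at room temperature.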

[7] = p53 small molecule agonists, cell-based qHTS assay with rat liver microsomes (AID 1963578)
How it was run: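 With rat liver microsomes and NADPH present (0.5 mg/mL final each), p53RE-bla cells are treated with compound for 16 h at 37 C. LiveBLAzer detection mixture is then applied for 2 h at room temperature in the dark.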

[8] = p53 small molecule agonists, cell-based qHTS assay with human liver microsomes: qHTS cell viability counter screen (AID 1963579); further: nearly all actives have a fitted effect of over 45% in size
How it was run: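 In this multiplexed counter screen, the reporter plates were subsequently treated with CellTiter-Glo so that cell viability, reflected by luminescence, could be recorded for p53RE-bla cells dosed 16 h with compounds under microsomal activation (HLM and NADPH).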

[9] = p53 small molecule agonists, cell-based qHTS assay with rat liver microsomes: qHTS cell viability counter screen (AID 1963580); further: nearly all actives have a fitted effect of over 45% in size
How it was run: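 p53RE-bla HCT-116 cells were exposed 16 h at 37 C to compounds with rat liver microsomes (0.5 mg/mL) and NADPH (0.5 mg/mL). Viability was measured in the same wells as ATP content by CellTiter-Glo luminescence.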

[10] = p53 small molecule agonists, cell-based qHTS assay: qHTS cell viability counter screen (AID 1963581); further: nearly all actives have a fitted effect of over 45% in size
How it was run: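 p53RE-bla HCT-116 cells, compounds added 5 h after plating and incubated 16 h at 37 C. Cytotoxicity measured in the same wells as intracellular ATP by CellTiter-Glo luminescence after 30 min at room temperature.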

[11] = p53 small molecule agonists, cell-based qHTS assay (AID 1963582; active means well fitted activation curve with a large enough effect in the signal ratio in the repeat runs, not every such curve was filed as active; the % refers to the signal ratio)
How it was run: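 p53RE-bla reporter cells, compounds added in DMSO after 5 h plating, incubated 16 h at 37 C. Beta-lactamase read via 2 h room-temperature LiveBLAzer B/G FRET substrate, fluorescence intensity.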

[12] = biological target: Muscarinic acetylcholine receptor M1 (Homo sapiens) (UniProt P11229); test: Cholinergic receptor muscarinic 1 (CHRM1) small molecule antagonists, cell-based qHTS assay (AID 1963588); further: nearly all actives have a fitted effect of over 40% in size
How it was run: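 CHRM1-CHO calcium-flux assay, antagonist mode. Cells were seeded 18 h, dye-loaded 1 h at 37 C and given compound for 5 min at RT, then acetylcholine was added at 50nM. FDSS fluorescence was read 3 min; 15 concentrations, three runs.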

[13] = biological target: Muscarinic acetylcholine receptor M1 (Homo sapiens) (UniProt P11229); test: Cholinergic receptor muscarinic 1 (CHRM1) small molecule agonists, cell-based qHTS assay (AID 1963589); further: nearly all actives have a fitted effect of over 35% in size
How it was run: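 CHO cells stably expressing human CHRM1 were loaded with calcium dye for 1 h at 37 C, then compound was added in agonist mode. Intracellular calcium fluorescence was followed kinetically at 1 s intervals. Fifteen concentrations were tested in three independent runs.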

[14] = cAMP Responsive Elements (CRE) small molecule agonists, cell-based qHTS assay (AID 1963590)
How it was run: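 CRE-bla HEK 293T cells, 2,000/well in DMEM with 10% dialyzed FBS and 25 mM HEPES, pre-incubated 18 h at 37 C, then exposed to compound 3 h at 37 C. Beta-lactamase reporter read with LiveBLAzer B/G FRET substrate after 2 h at room temperature.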

[15] = cAMP Responsive Elements (CRE) small molecule antagonists, cell-based qHTS assay (AID 1963591; active means well fitted inhibition curve with a large enough effect in the signal ratio in the repeat runs, not every such curve was filed as active; the % refers to the signal ratio)
How it was run: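 CRE-bla HEK293T cells plated 18 h, then given compound plus NKH477 at 0.25 uM final for 3 h at 37C. Beta-lactamase reporter read with LiveBLAzer B/G FRET substrate after 2 h at room temperature.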

[16] = biological target: Beta-2 adrenergic receptor (Homo sapiens) (UniProt P07550); test: Adrenergic beta2 receptor (ADRB2) small molecule antagonists, cell-based qHTS assay (AID 1963592); further: series mostly up to about 92 µM; nearly all actives have a fitted effect of over 50% in size
How it was run: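 Cells (CHO, stable ADRB2 overexpression) incubated 18-20hr at 37C; compounds added from DMSO; agonist mix (1nM isoproterenol, 100uM IBMX, 25uM Ro-20-1724) added; 0.5hr RT; d2-cAMP and anti-cAMP-cryptate added; 1hr RT; 665/615 nm read.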

[17] = biological target: D(2) dopamine receptor (Homo sapiens) (UniProt P14416); test: Dopamine D2 receptor (DRD2) small molecule agonists, cell-based qHTS assay (AID 1963594); further: nearly all actives have a fitted effect of over 35% in size
How it was run: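 HEK293 cells stably expressing human DRD2, pre-treated with PDE inhibitor Ro20-1724 (0.1 mM final) and compound 10 min at room temperature, then stimulated with NKH477 (200nM […]) for 30 min. cAMP read by HTRF (665/620 nm).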

[18] = biological target: D(2) dopamine receptor (Homo sapiens) (UniProt P14416); test: Dopamine D2 receptor (DRD2) small molecule antagonists, cell-based qHTS assay (AID 1963595; active means well fitted inhibition curve with a large enough effect in the signal ratio in the repeat runs, with a control signal flat; the % refers to the signal ratio)
How it was run: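 DRD2-HEK293; 0.1 mM Ro20-1724; cpd 10 min RT; NKH477 200 nM + quinpirole 12 nM, 30 min RT; HTRF cAMP (cAMP-d2/anti-cAMP cryptate), 665/620 nm ratio after 1 h.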

[19] = biological target: 5-hydroxytryptamine receptor 2A (Homo sapiens) (UniProt P28223); test: 5-hydroxytryptamine receptor 2A (HTR2A) small molecule agonists, cell-based qHTS assay (AID 1963587); further: nearly all actives have a fitted effect of over 30% in size
How it was run: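 CHO cells stably expressing human HTR2A, plated 18 h, loaded with calcium dye 1 h at 37 C. Agonist mode: compounds added and intracellular calcium fluorescence recorded kinetically for 2 min at 1 sec intervals.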

[20] = biological target: Beta-2 adrenergic receptor (Homo sapiens) (UniProt P07550); test: Adrenergic beta2 receptor (ADRB2) small molecule agonists, cell-based qHTS assay (AID 1963593);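 further: CHO cells stably overexpressing human ADRB2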
How it was run: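 CHO cells stably over-expressing ADRB2 were plated overnight at 37C, then dosed with compounds plus a stimulation mix containing 100uM IBMX and 25uM Ro-20-1724 for 0.5hr at room temperature. cAMP was measured by HTRF competition, 1hr.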

Measured: Potency

Chain of Beta-2 adrenergic receptor (Homo sapiens) (P07550 whole entry, looked up): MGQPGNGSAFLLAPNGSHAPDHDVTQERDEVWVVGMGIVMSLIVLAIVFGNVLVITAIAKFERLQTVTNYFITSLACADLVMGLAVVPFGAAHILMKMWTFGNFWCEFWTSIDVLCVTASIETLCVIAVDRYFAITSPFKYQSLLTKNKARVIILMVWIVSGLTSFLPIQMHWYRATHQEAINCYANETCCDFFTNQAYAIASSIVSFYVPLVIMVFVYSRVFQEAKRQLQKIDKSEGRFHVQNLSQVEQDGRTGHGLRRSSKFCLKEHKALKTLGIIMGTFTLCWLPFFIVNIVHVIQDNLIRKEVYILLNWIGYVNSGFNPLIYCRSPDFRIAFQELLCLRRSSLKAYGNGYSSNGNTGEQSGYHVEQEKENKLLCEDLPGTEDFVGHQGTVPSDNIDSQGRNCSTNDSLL
Chain of Muscarinic acetylcholine receptor M1 (Homo sapiens) (P11229 whole entry, looked up): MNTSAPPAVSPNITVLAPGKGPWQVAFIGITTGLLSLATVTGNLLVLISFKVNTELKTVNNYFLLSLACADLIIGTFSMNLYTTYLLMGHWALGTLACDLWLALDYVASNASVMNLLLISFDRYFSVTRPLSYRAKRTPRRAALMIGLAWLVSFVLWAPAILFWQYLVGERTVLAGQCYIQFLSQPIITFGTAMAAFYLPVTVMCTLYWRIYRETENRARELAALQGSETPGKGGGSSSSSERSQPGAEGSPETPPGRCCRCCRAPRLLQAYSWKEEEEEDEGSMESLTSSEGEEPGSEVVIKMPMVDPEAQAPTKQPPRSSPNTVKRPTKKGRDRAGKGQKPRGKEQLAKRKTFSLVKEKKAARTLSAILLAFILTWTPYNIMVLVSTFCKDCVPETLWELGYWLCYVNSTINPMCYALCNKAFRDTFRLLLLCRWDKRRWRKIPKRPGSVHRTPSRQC
Chain of KiSS-1 receptor (Homo sapiens) (Q969F8 whole entry, looked up): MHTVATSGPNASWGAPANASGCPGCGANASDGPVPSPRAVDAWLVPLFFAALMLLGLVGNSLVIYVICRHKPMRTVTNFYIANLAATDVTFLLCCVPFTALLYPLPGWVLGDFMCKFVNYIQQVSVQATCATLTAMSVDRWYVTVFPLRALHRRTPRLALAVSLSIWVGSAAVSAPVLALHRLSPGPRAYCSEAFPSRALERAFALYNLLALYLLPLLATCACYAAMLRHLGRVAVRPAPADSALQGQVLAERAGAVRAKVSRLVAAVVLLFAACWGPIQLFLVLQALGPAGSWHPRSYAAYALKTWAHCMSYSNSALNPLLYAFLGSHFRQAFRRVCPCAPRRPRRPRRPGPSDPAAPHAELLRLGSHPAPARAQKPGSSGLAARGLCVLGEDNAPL
Chain of D(2) dopamine receptor (Homo sapiens) (P14416 whole entry, looked up): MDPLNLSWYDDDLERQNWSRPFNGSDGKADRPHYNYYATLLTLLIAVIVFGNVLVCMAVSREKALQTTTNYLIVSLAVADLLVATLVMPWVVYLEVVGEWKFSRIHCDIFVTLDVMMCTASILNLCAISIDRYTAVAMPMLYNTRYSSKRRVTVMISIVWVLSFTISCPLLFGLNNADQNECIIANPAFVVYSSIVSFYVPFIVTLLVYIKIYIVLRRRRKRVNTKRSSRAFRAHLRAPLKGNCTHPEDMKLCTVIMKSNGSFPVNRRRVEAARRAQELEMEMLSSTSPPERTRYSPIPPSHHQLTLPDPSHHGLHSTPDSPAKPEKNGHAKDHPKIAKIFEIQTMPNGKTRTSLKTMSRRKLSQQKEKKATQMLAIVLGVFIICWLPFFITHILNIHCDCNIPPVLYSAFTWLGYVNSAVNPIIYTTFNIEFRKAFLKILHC
Chain of Gonadotropin-releasing hormone receptor (Homo sapiens) (P30968 whole entry, looked up): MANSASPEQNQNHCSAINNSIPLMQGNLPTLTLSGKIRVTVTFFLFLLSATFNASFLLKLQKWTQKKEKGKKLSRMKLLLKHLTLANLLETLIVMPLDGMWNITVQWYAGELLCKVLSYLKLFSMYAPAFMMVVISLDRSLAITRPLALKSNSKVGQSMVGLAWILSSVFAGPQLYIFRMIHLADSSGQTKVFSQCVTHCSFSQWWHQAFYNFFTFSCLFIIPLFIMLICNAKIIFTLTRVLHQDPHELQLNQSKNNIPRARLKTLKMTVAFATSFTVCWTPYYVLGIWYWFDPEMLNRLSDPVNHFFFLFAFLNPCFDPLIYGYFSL
Chain of 5-hydroxytryptamine receptor 2A (Homo sapiens) (P28223 whole entry, looked up): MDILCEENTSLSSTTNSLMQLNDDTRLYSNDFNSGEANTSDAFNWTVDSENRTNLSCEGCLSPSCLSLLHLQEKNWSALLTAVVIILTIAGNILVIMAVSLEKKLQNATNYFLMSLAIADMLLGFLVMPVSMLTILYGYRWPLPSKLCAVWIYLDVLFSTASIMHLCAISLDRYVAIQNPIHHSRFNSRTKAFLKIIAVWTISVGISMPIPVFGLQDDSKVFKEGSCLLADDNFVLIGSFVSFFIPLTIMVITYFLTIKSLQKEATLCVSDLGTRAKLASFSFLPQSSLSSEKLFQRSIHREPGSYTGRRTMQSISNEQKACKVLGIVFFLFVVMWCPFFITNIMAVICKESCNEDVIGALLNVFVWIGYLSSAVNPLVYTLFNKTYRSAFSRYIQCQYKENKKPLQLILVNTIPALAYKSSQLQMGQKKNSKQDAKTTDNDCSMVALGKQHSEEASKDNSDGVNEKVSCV

CCC(=O)Nc1ccc(O)cc1
not listed: [19] | [20]
inactive: all other assays above

CC1CCCCC1
not listed: [19] | [20]
inactive: all other assays above

O=C(CCCN1CCN(c2ccccn2)CC1)c1ccc(F)cc1
not listed: [17] | [18] | [20]
inactive: all other assays above

CCCCCCCCCCCCN1CCOCC1
not listed: [19]
inactive: all other assays above

Cc1scc2c1N(C(=O)CN1CCN(C)CC1)c1ccccc1NC2=O
not listed: [12] | [13] | [15] | [16] | [18] | [20]
inactive: all other assays above

CCCCCC[C@@H](O)C/C=C\CCCCCCCC(=O)OCC(O)CO (some centres undefined)
not listed: [12] | [13] | [14] | [15] | [20]
inactive: all other assays above

O=C1CCCCO1
not listed: [19] | [20]
inactive: all other assays above
